Only some compounds are listed: those with a hit (about 5.5% of all), similar ones and a draw of the others.
Six1-Eya2 inh = qHTS Assay for Inhibitors of the Six1/Eya2 Interaction | activity change, % (concentration not given with the values) | Homeobox protein SIX1 (Homo sapiens) + Protein phosphatase EYA2 (Homo sapiens), … | AID 651725, 2012 | actives 0.56% (n = 360,000) | AlphaScreen GST-Six1/His-Eya2 binding, biochemical; hits give low values; in the data active means activity change below about -65%; inconclusive means mostly about -30% to -63%; further: on the % scale 0 is the no-effect control and ±100 the full control effect
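AlphaScreen luminescence read after one hour at 37 °C in darkness. Pin-transferred compounds met GST-Six1 and His-Eya2 protein (5X stock 250 nM/500 nM) plus glutathione donor and Ni-chelate acceptor beads (5X, 50 ug/mL).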
CtBP-E1A inh = qHTS Assay for Inhibitors of the CtBP/E1A Interaction | CtBP / adenovirus E1A interaction (AlphaScreen) | activity change, % (concentration not given with the values) | AlphaScreen GST-E1A/His-CtBP binding, 1536-well; hits give low values | actives 0.49% (n = 340,000); in the data active means activity change below about -65%; inconclusive means mostly about -30% to -63%; further: on the % scale 0 is the no-effect control and ±100 the full control effect
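Homogeneous bead-based format: GST-tagged E1A captured on glutathione donor beads, His-tagged CtBP on nickel acceptor beads; compounds precede bead addition by 2 h at 37 °C.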
MBNL1 CUG block = qHTS Assay for Inhibitors of MBNL1-poly(CUG) RNA binding; Muscleblind-like protein 1 (Homo sapiens), Q9NR56; TR-FRET MBNL1-His/biotin-(CUG)12 binding, 665/545 ratio; Potency, µM (titrated, usually from 57.5 µM), for the others: at the highest dose activity change, negative = inhibition, usual class: inhibitors; actives 0.036% (n = 280,000); AID 2675, 2010; active means well fitted inhibition curve with a large enough effect in the signal ratio, with a control signal flat, not every such curve was filed as active; inconclusive means small, poorly fitted or top-dose-only effect, or effect the other way, or a change in a side signal; inactive means no such curve, though single readings can be large or run the other way; the % refers to the signal ratio; further: potency means the concentration at half of the fitted maximal effect; on the % scale 0 is the no-effect control and ±100 the full control effect
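Compounds (final 92 nM to 58 uM) are added to His-tagged MBNL1 and biotin-(CUG)12, then terbium anti-His antibody and streptavidin-XL665 (5 nM final). After 60 min at room temperature, the 665/545 nm ratio is read.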
RORgamma inh = qHTS for inhibitors of ROR gamma transcriptional activity; actives 5.4% (n = 310,000); Nuclear receptor ROR-gamma (Mus musculus), P51450; Drosophila S2 Gal4-RORgamma UAS-luciferase reporter, 20 h; Potency, µM (series often up to 53.6 µM), for the others: at the top dose activity change, negative = inhibition, hits mostly inhibitors; further: potency means the concentration at half of the fitted maximal effect; on the % scale 0 is the no-effect control and ±100 the full control effect; nearly all actives have a fitted effect of over 60% in size
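Schneider cells (Drosophila), stable Gal4 DBD–ROR gamma + UAS-luc; 1 hr cmpd preincubation; Cu2+ induction 700 uM final; 20 hr ambient; luminescence.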
VP16 counter = VP16 counterscreen qHTS for inhibitors of ROR gamma transcriptional activity. Drosophila S2 Gal4-VP16 UAS-luciferase, luminescence, 20 h. Potency, µM (highest dose often 53.6 µM), for the others: at the highest dose activity, negative = inhibition, usual class: inhibitors. actives 3.5% (n = 310,000);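 further: Gal4-VP16 expression switched on by copper sulfate through the metallothionein promoter; potency means the concentration at half of the fitted maximal effect; on the % scale 0 is the no-effect control and ±100 the full control effect; nearly all actives have a fitted effect of over 50% in size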
CBFb RUNX1 block = qHTS Assay for Compounds Blocking the Interaction Between CBF-beta and RUNX1 for the Treatment of Acute Myeloid Leukemia | 230,000 tested, under 10 active | Runt-related transcription factor 1 (Homo sapiens) + Core-binding factor subunit beta … | Potency, µM (highest dose often 59.8 µM), for inactives: top-dose activity, negative = inhibition, actives largely listed as inhibitors | AlphaScreen CBFb-His/RUNX1-biotin binding, biochemical; further: % of control where 0% means no effect
Target sequence (Q01196 whole entry, looked up): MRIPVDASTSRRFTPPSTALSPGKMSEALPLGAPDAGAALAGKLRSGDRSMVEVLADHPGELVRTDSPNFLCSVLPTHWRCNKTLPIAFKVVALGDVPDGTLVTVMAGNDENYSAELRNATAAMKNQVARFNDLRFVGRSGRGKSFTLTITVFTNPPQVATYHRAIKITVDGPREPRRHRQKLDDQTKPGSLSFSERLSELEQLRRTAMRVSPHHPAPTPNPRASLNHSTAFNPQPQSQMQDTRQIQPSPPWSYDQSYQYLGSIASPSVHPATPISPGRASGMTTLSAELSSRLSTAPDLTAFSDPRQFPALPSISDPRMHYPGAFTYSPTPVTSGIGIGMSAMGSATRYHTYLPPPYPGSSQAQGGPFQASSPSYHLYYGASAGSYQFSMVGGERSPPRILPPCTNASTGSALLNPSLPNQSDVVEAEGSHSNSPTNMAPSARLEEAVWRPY
Target sequence (Q13951 whole entry, looked up): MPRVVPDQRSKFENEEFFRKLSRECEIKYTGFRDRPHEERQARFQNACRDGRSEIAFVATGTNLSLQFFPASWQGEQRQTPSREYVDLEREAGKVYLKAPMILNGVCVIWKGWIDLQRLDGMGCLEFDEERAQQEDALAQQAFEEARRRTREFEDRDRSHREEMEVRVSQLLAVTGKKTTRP
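Proteins preincubated together for 20 min at RT before compound addition; 15 min later, nickel and streptavidin beads were added and left 90 min prior to AlphaScreen measurement.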
* marks the source's active call; other numbers are inactive results; ? = inconclusive; . = not tested or not shown; [ ] = remark or other dose. Unless noted, the call rests on the fitted dose curve; in most records, active means well fitted curve in the direction sought with a large enough effect; inconclusive means small, poorly fitted or top-dose-only effect, or another doubt; inactive means no such curve, though single readings can be large; an effect the other way counts as inactive or inconclusive.

SMILES	Six1-Eya2 inh	CtBP-E1A inh	MBNL1 CUG block	RORgamma inh	VP16 counter	CBFb RUNX1 block
COc1ccc(NC(=O)COc2ccc(/C=N/O)cc2OC)cc1	-7	2	-6%	?	?	1%
CCOc1ccc(N2C(=O)CC(Sc3ncccn3)C2=O)cc1 (centres undefined)	5	5	2%	?	?	7%
O=[N+]([O-])c1ccc(/C=N/NC2=NS(=O)(=O)c3ccccc32)cc1	1	-5	?	-11%	9%	-6%
C=CCN(CC=C)C(=S)NC(=O)/C=C/c1ccc(OC)cc1	-3	-13	81%	-21%	-13%	-10%
O=C(NC(=S)Nc1cccc(Cl)c1N1CCOCC1)c1cccs1	-9	.	-6%	3.2µM*	18µM*	-9%
COc1ccc(N(C=O)C(C(=O)Nc2c(C)cccc2C)c2ccccc2)cc1 (centres undefined)	-1	.	.	.	.	.
Cc1ccc(C)c(OCCC(=O)OCC(=O)Nc2cc(S(=O)(=O)N3CCOCC3)ccc2C)c1	-5	3	.	.	.	.
O=C(NCC(=O)N1CCC2(CC1)NCCc1[nH]cnc12)c1ccc(F)cc1	-2	.	-2%	-14%	-6%	.
NC(=S)N=Nc1c(O)n(CCCl)c2ccccc12	-4	-2	10%	1µM*	3.2µM*	5%
C[C@H](O)[C@@H]1CN2CCc3c([nH]c4ccc(-c5ccc6c(c5)OCO6)cc34)[C@@H]2C[C@@H]1N(C)C(=O)NC1CCCCC1	?	-20	.	.	.	.
CCOc1ccc(/C(CCC(=O)O)=N/NC(=S)NCCc2ccccc2)cc1	-14	12	2%	7.9µM*	?	-9%
CCOc1ccc(-n2c(N)c(C(=O)NCc3ccco3)c3nc4ccccc4nc32)cc1	-25	-19	?	?	1%	18%
COc1cc2c(cc1OC)-c1cc(Nc3ccc(C)cc3)nc(=O)n1CC2	?	.	1%	-15%	-7%	.
COc1ccc(CNC(=O)c2ccc(Cn3nc(C)c([N+](=O)[O-])c3C)o2)cc1	3	0	40%	5.6µM*	5µM*	?
c1ccc(-c2csc(Nc3cccnc3)n2)nc1	?	-4	?	?	13%	-12%
COc1ccc2ccccc2c1C=NN1CCCCC1	?	-10	.	.	.	.
O=C(CC1C(=O)NCCN1Cc1ccc(-c2ccccc2)cc1)NCCOc1cccnc1 (centres undefined)	5	.	1%	3%	20µM*	-22%
CC(C)(C)c1csc(NNC(=O)c2ccc(Br)cc2)n1	4	-6	9%	1.3µM*	2.8µM*	-13%
CCCCCC(=O)NNC1=NCC(Cc2cccc(Cl)c2)S1 (centres undefined)	1	3	-4%	0.79µM*	5µM*	-14%
CCN1C(=S)N[C@@H](c2cccs2)C(C(=O)OC)=C1C	5	-1	4%	4µM*	20µM*	.
Cc1ccc(S(=O)(=O)Nc2ccccc2-c2ccccc2NS(=O)(=O)c2ccc(C)cc2)cc1	-7	-2	-12%	3%	-24%	-8%
COc1cc(OC)c2c(-c3ccccc3)cc(=O)oc2c1C(CCN1CCCC(C)C1)c1ccc(N(C)C)cc1 (centres undefined)	-67*	.	8%	?	-28%	?
O=C(N/N=C/c1cc(Br)cc(Br)c1O)c1ccncc1	-80*	-93*	-1%	4µM*	-26%	-28%
CCOC(=O)c1cc(C)sc1NC(=O)CN1CCN(C(=O)C2CCCO2)CC1 (centres undefined)	1	-6	2%	-39%	-5%	.
CN(C)CCNC(=O)c1cc2sc3ccccc3c2s1	9	-11	?	-22%	-5%	4%
SMILES	Six1-Eya2 inh	CtBP-E1A inh	MBNL1 CUG block	RORgamma inh	VP16 counter	CBFb RUNX1 block
CCOC(=O)C1=C(C)N=c2s/c(=C/c3cccc([N+](=O)[O-])c3O)c(=O)n2C1c1ccccc1 (centres undefined)	-71*	-80*	?	-3%	-16%	.
O=C1CCCC2=C1C(c1ccccc1)NC(=S)N2 (centres undefined)	11	4	3%	-1%	-21%	17%
O=C1NC(=S)N/C1=C/c1cccnc1	0	1	7%	13µM*	-13%	4%
Cc1cc(-c2cccs2)c(C#N)c(=S)[nH]1	-29	?	?	10µM*	?	2%
O=C(CCCSCCCC(=O)NN=Cc1ccccc1)NN=Cc1ccccc1	-23	-25	.	.	.	.
Cc1ccc2nc(-c3ccc(NC(=O)COC(=O)c4ccc(Br)o4)cc3)sc2c1	-3	2	17%	0.28µM*	4µM*	9%
COC(=O)c1cccnc1NC(=S)NC1CCCCC1	4	-6	7%	0.63µM*	1.3µM*	1%
CC1=C(CC(=O)O)c2cc(F)ccc2C1=Cc1ccc(S(C)(=O)=O)cc1	4	-1	.	.	.	.
O=C(NCc1ccncc1)[C@@H]1CCCN1C(=O)[C@H]1CCCN1	-2	3	.	.	.	.
O=C(N/N=C/c1cc(Br)cs1)c1c[nH]c2ccccc12	-1	.	.	4%	?	-3%
CC(=O)NC(c1ccc(C(C)C)cc1)c1ccc2cccnc2c1O (centres undefined)	?	?	13%	3.5µM*	2.8µM*	.
CN1CC(=O)N/C1=N/C(=O)Nc1cccc(Cl)c1	.	.	.	?	-19%	-3%
O=C(Cn1cncn1)N/N=C/c1cc([N+](=O)[O-])ccc1O	-91*	.	?	8.9µM*	-15%	.

Compound activity deposited in PubChem by National Center for Advancing Translational Sciences (NCATS).
